Measurements published in PubChem BioAssay (NCI).
Several values for one entry are separate records, joined by “and”; a condition that tells them apart may be missing. Equal values may be shown once. Compounds without any hit were thinned out: in the full panel of roughly 83,000, 20% have a hit.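 Assay: single dose, 48 h. Readout: percent growth (0 = no net growth; negative = cell death). Active: <10.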 Activity calls are given as the source filed them.

Each compound was assayed on COLO 205 colon (assay: NCI-60 one-dose screen, 48 h (100 = growth as untreated, 0 = no growth, -100 = all killed)). Details: 10 µM unless noted.

| SMILES | growth |
| --- | --- |
| CC(=O)Nc1cccc2c1CCCC2 | 109% (inactive) and 101% (inactive) |
| Clc1ccc(SSc2ccc(Cl)cc2)cc1 | 99.6% (inactive) and 113% (inactive) |
| Cc1nnc(NC/C=C/c2ccccc2)s1 | 110% (inactive) and 113% (inactive) |
| Cc1cccc(/C=C\C(=O)c2ccccc2)c1 | 112% (inactive) and 114% (inactive) |
| COC(=O)[C@H]1CCCN1C(=O)C1CCCN1C(=O)[C@@H](Cc1ccccc1)NC(=S)Nc1cc(C(F)(F)F)cc(C(F)(F)F)c1 (stereo partly specified) | 121% (inactive) and 91.4% (inactive) |
| CNc1cc(-c2cccc(OC(F)(F)F)c2)nc2ccc(N3CCCC3)cc12 | -25.6% (active) and -81.7% (active) and -75.7% (active) |
| O=[N+]([O-])c1ccc(-n2[nH]nnc2=S)cc1 | 100% (inactive) |
| O=[N+]([O-])c1ccc(Oc2ccccc2)cc1 | 109% (inactive) and 110% (inactive) |
| CC(C(=O)O)n1cc(C#N)c(=O)[nH]c1=O (stereo unspecified) | 103% (inactive) and 112% (inactive) |
| CNC(=O)c1cc(Oc2ccc(NC(=O)Nc3ccc(Cl)c(C(F)(F)F)c3)cc2)ccn1 | -46% (active) and -24.7% (active) |
| COc1ccc(/C(C#N)=C/c2ccccn2)cc1 | 112% (inactive) and 173% (inactive) |
| Nc1n[nH]c(=S)n1-c1ccc(Cl)cc1 | 117% (inactive) |
| CCOC(=O)C(C(=O)OCC)C(c1ccccc1)N1CCN(c2ccccc2)CC1 (stereo unspecified) | 114% (inactive) and 124% (inactive) |
| OCCN1CCN(CCO)CC1 | 105% (inactive) and 113% (inactive) |
| CC1=C(/C=C/C(C)=C/C=C/C(C)=C/C=N/NC(=S)NC(=S)N/N=C/C=C(C)/C=C/C=C(C)/C=C/C2=C(C)CCCC2(C)C)C(C)(C)CCC1 | -79.7% (active) |
| NC(=O)NO | 118% (inactive) and 87.4% (inactive) |
| CN(Cc1ccccc1)Cc1ccccc1 | 105% (inactive) |
| O=C(Cc1cccc2ccccc12)N/N=C/c1ccc2c(c1)CCC2 | 82% (inactive) |

| SMILES | growth |
| --- | --- |
| O=C(CN1CCN(c2cc3c(cc2F)c(=O)c(C(=O)O)cn3C2CC2)CC1)Nc1ccc(Cl)cc1 | 99.9% (inactive) and 109% (inactive) |
| CCN(CC)CCC(CNc1c2ccc([N+](=O)[O-])cc2nc2cc(OC)c(OC)cc12)c1ccccc1 (stereo unspecified) | -49.7% (active) and -100% (active) |
| CN(C)c1ccc2nc3ccc(N)cc3[n+](-c3ccccc3)c2c1 | -62.8% (active) and -12.6% (active) |
| O=C(/C=C/c1ccccn1)c1ccccc1O | 63.6% (inactive) and 65.4% (inactive) |
| CCCCCN(CCCCC)CC(O)c1cc2c(c3ccccc13)CCCC2 (stereo unspecified) | 40.7% (inactive) |
| O=C(Nc1ccc(Br)cc1)c1cc(Br)ccc1O | 92.9% (inactive) and -42.3% (active) |
| Clc1ccc(NC(Nc2ccc(Cl)cc2)C(Cl)(Cl)Cl)cc1 | 129% (inactive) and 101% (inactive) |
| NC(=S)N/N=C(\c1ccc(Br)cc1)C1CC1 | 98.4% (inactive) and 94.5% (inactive) |
| CC[N+](CC)(CC(=O)Nc1c(C)cccc1C)Cc1ccccc1 | 103% (inactive) |
| NS(=O)(=O)c1cc2c(cc1Cl)NC(C(Cl)Cl)NS2(=O)=O (stereo unspecified) | 109% (inactive) and 113% (inactive) |
| CC(=O)c1ccccc1O | 131% (inactive) and 106% (inactive) and 118% (inactive) |
| Cc1n[nH]c(=O)n(/N=C\c2c[nH]c3ccccc23)c1=O | 104% (inactive) |
| COc1cc2c(c(OC)c1OC)-c1ccc(OC)c(=O)cc1[C@@H](NC(C)=O)CC2 | -36.4% (active) and 3.13% (active) and -47.6% (active) |
| O[C@H](c1cc(C(F)(F)F)nc2c(C(F)(F)F)cccc12)[C@@H]1CCCCN1 | 62.3% (inactive) and 60.5% (inactive) |
| COc1cc2nc(N3CCN(C(=O)C4COc5ccccc5O4)CC3)nc(N)c2cc1OC (stereo unspecified) | 93.6% (inactive) and 104% (inactive) |
| COc1ccc(-c2cn[nH]c2-c2cc(OC)c(OC)c(OC)c2)cc1N | -55.7% (active) and -53.2% (active) |
| CC1CCCC(=O)O1 (stereo unspecified) | 107% (inactive) and 122% (inactive) |
| CCNC(=O)Nc1ccc(-c2nc3c(c(N4CCOC[C@@H]4C)n2)CCN(C2COC2)C3)cc1 | 28.4% (inactive) and 3.31% (active) |
